Source: PubChem BioAssay
Mtb hypoxia rep = inhibitors of hypoxia-regulated fluorescent reporter in Mycobacterium tuberculosis; M. tuberculosis hypoxia-regulated fluorescent reporter, fluorescence; fluorescence inhibition, % (no concentration beside the values); 0.1% of 300,000 active; in the data active means fluorescence inhibition mostly above about 23%, no sharp cut-off; inactive means mostly below about 17%
PfHsp40 yeast = compounds rescuing yeast from Plasmodium falciparum HSP40 toxicity. S. cerevisiae expressing PfHsp40, growth rescue, ATP luminescence. growth rescue, % at 12.5 µM. 0.68% of 340,000 active. AID 504582; in the data active means growth rescue above about 28%, passing the limit was not always enough; inconclusive means no clear call, values can overlap the other calls;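 further: yeast W303a lacking pdr1 and pdr3 grown in galactose medium; growth measured after three days at 30 °C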
Mtb betalactam = beta-lactam sensitization of Mtb H37Rv | 0.27% of 330,000 active | M. tuberculosis H37Rv growth with meropenem, percent inhibition | AID 434955 | inhibition, % at 25 µM;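 further: growth measured after seven days incubation then overnight dye step; 0% = bacteria only wells and 100% = bacteria with antibiotic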
CCHFV vOTU inh = blocks the CCHF virus ovarian tumor domain protease; CCHFV vOTU protease, Pep-AMC fluorescence; inhibition, % at 11.5 µM; 0.55% of 370,000 active; AID 651958; in the data active means inhibition above about 30%; further: 0% = vehicle wells with enzyme and 100% = no enzyme wells
RecA intein inh = Mtb RecA intein splicing inhibition; P9WHJ3; cell-free RecA intein splicing, fluorescence; inhibition, % (concentration not given with the values); 0.75% of 290,000 active; AID 2221; in the data active means inhibition above about 30%; inconclusive means no clear call, values can overlap the other calls;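 further: 0% = vehicle wells and 100% = reference inhibitor control wells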
Target sequence (P9WHJ3 whole entry, looked up): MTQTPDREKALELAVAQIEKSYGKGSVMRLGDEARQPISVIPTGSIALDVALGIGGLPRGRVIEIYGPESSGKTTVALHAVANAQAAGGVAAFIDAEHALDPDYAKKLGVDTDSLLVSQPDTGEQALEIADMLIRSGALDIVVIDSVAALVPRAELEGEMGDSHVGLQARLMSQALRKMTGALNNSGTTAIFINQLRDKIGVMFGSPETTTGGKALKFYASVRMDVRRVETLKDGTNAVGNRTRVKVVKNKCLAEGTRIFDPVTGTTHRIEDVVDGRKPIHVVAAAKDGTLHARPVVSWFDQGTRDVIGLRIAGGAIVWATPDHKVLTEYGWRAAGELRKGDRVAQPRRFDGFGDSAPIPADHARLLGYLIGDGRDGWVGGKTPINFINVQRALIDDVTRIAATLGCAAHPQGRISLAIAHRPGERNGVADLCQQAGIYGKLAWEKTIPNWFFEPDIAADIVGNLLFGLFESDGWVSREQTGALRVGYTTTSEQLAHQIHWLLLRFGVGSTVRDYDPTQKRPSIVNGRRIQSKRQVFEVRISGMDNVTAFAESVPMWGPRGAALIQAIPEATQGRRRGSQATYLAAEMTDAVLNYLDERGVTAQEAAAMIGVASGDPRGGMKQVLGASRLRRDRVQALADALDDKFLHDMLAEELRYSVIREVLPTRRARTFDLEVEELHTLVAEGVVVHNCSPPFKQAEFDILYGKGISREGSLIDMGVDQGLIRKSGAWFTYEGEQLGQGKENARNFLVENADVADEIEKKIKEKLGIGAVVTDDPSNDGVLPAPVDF
GFP chromo cs = counter-screen GFP chromophore formation inhibition; shares compounds with RecA intein inh; cell-free GFP chromophore formation, fluorescence; EC50, µM; 83% of 2,100 active; AID 434968
Numbers without * were called inactive; ? = inconclusive; / = no result given. This is a sample that favours compounds with a hit; in the whole collection about 1.7% have one here. Unless noted, how the calls were made is not given here.

SMILES	Mtb hypoxia rep	PfHsp40 yeast	Mtb betalactam	CCHFV vOTU inh	RecA intein inh	others
COc1cccc(NC=C2C(=O)OC(C)(C)OC2=O)c1	1.6	-0.5	-8.0	11.1	-1.3
COc1ccc(CC2=CC(=O)c3ccccc3C2=O)cc1	13.0	3.4	99.9	3.0	77.1*	GFP chromo cs=8.48*
CC1CCc2c(C(=O)NCc3ccccn3)csc2C1 (stereo unspecified)	12.7	-1.2	1.4	-10.7	-0.9
O=C(CSc1nnc(-c2ccccn2)o1)Nc1ccc(F)cc1	1.8	-0.9	-6.8	12.6	1.5
O=C(NCc1ccccc1)C1CC1C(NP(=O)(c1ccccc1)c1ccccc1)c1ccccc1 (stereo unspecified)	-5.5	/	/	/	/
Cc1ccc(C(C)NC(=S)NCc2ccc(F)cc2)c(C)c1 (stereo unspecified)	0.8	117.4*	-2.0	20.7	7.1
C[n+]1ccc(C=NNc2nc(Cl)c(C#N)c(Cl)c2Cl)cc1	21.4	/	/	/	/
OCCOCCN1CCN(C2=Nc3ccccc3Sc3ccccc32)CC1	3.8	-0.3	/	0.7	-1.2
COc1ccc2nc(C=NNC(=O)CCCCCNC(=O)OC(C)(C)C)ccc2c1	6.5	/	/	/	/
CCc1[nH]nc2c1C(c1ccsc1)C(C#N)=C(N)O2 (stereo unspecified)	5.6	-1.3	-14.4	-9.1	76.7*	GFP chromo cs=26.2*
COC(=O)[C@]1(Cc2ccccc2)N[C@H](CN(C)C(=O)Nc2ccc(F)cc2)[C@@H]2C(=O)N(Cc3ccccc3)C(=O)[C@@H]21	-4.2	0.8	3.2	23.1	/
Cc1ccc(C(C[N+](=O)[O-])c2c(C)[nH]n(-c3ccccc3)c2=O)cc1 (stereo unspecified)	7.9	-0.5	94.8	23.2	92.7*	GFP chromo cs=7.29*
CCN(CC)S(=O)(=O)c1ccc(N2CCN(S(=O)(=O)c3ccccc3C#N)CC2)nc1	/	0.9	-0.6	-1.1	31.7*	GFP chromo cs=>38
CCCC1COC(Cn2cncn2)(c2ccc(Cl)cc2Cl)O1 (stereo unspecified)	9.4	134.1*	3.0	17.6	-7.3
CC(C)c1[nH]nc2c1C(c1ccco1)C(C#N)=C(N)O2 (stereo unspecified)	3.2	-0.3	2.6	3.0	63.6*	GFP chromo cs=28.8*
O=C(CNc1n[nH]c(=O)[nH]c1=O)NN=CC1CC=CCC1 (stereo unspecified)	5.4	/	/	/	/
O=C1C2C3C=CC(CC3)C2C(=O)N1c1ccc(F)cc1 (stereo unspecified)	9.9	-0.2	-10.7	-15.4	3.0
CCOC(=O)C(C)C(C)=NNC(N)=S (stereo unspecified)	12.9	/	/	/	/
COc1cccc(-c2[nH]nc3c2C(c2ccc(C)o2)C(C#N)=C(N)O3)c1 (stereo unspecified)	5.1	/	-4.0	9.4	77.8*	GFP chromo cs=17.4*
O=C(NCc1ccccc1Cl)C1CCC(=O)N1Cc1ccc(F)cc1 (stereo unspecified)	-11.3	/	-1.1	4.5	0.2
CCCCCCCC/C=C\CCCCCCCC(=O)O	/	0.1	-2.1	10.5	28.5
Nc1nc(-c2ccc(Br)cc2)c(S(=O)(=O)c2ccccc2)s1	-3.9	-0.7	1.5	-12.5	80.6*	GFP chromo cs=>38
CCN1/C(=C/C=C/C=C/c2sc3ccccc3[n+]2CC)Sc2ccccc21	/	/	98.6	/	16.1
C/C(CC(=O)Nc1cccnc1)=N\NC(=O)c1ccc([N+](=O)[O-])c(Cl)c1	/	-0.7	-1.3	5.0	61.1*	GFP chromo cs=34.7*
N#CC1=C(N)Oc2n[nH]c(-c3cccs3)c2C1c1ccsc1 (stereo unspecified)	2.8	-1.0	-6.1	7.4	90.5*	GFP chromo cs=5.42*
SMILES	Mtb hypoxia rep	PfHsp40 yeast	Mtb betalactam	CCHFV vOTU inh	RecA intein inh	others
CC(=NNC(=O)c1cc2ccccc2cc1O)c1cccs1	6.8	/	/	/	/
c1ccc(N2CCN(Cc3nc4ccccc4[nH]3)CC2)nc1	5.3	-0.6	1.5	4.7	/
CC(C)CC1C(C#N)=C(N)Oc2n[nH]c(-c3ccccc3)c21 (stereo unspecified)	/	-2.0	17.2	-1.7	82.5*	GFP chromo cs=12.8*
Nc1ccc2nc(Cc3ccccc3)[nH]c2c1	/	1.0	-1.3	-10.2	29.8*	GFP chromo cs=>38
O=C(NN=Cc1ccccc1C(=O)O)c1cccc(S(=O)(=O)N2CCOCC2)c1	-6.2	/	/	/	/
COc1cc(C(C(=O)NC2CCCCC2)N(CCN2CCOCC2)C(=O)C2COc3ccccc3O2)cc(OC)c1OC (stereo unspecified)	7.7	0.6	-1.3	0.0	46.6*	GFP chromo cs=>38
